# Experimental data from PubChem BioAssay (NCATS).
# Results filed as inconclusive are left out. A call without a number means that no potency is given here. Calls of active or inactive are those of the source. Calls come from the whole dose curve; as a rule, active = well fitted inhibition curve with a large enough effect; inconclusive = small, poorly fitted or top-dose-only effect; inactive = flat fitted curve, though single readings scatter.
# Target: Calcium and integrin-binding protein 1 (Homo sapiens) (UniProt Q99828)
# Sequence (Q99828 whole entry, looked up): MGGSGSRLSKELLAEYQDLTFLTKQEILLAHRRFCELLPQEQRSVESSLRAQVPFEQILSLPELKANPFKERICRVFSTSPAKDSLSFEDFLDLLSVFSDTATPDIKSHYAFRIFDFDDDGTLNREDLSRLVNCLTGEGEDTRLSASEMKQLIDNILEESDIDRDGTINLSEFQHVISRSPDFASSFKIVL
# Test: Primary qHTS for Identification of Calcium Integrin Binding Protein 1 (CIB1) Competitor (AID 1508620);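 note: GST tagged CIB1 binding a fluorescein labelled alphaIIb integrin peptide tracer; top concentration of the series differs between compounds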
# Conditions: CIB1-GST / FITC-alphaIIb peptide fluorescence polarization; series mostly up to 114 µM
# Method in brief: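 CIB1-GST (1 uM final) and compound incubated 15 min at room temperature before adding FITC-alphaIIb peptide tracer (100 nM final). Competition for binding read by fluorescence polarization (ex 480, em 540) after another 15 min at room temperature.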
SMILES,Potency,"activity change, negative = inhibition"
CC(C)=CCC(O)/C(C)=C/CO[C@@H]1O[C@H](CO)[C@@H](O)[C@H](O)[C@H]1O (stereo partly specified),inactive,
COC1CC(OC2CCC3(C)C(=CCC4C3C(OC(C)=O)C(OC(=O)/C=C/c3ccccc3)C3(C)C(C(C)O)CCC43O)C2)OC(C)C1OC1CC(OC)C(OC2OC(C)C(OC3OC(CO)C(O)C(O)C3O)C(OC)C2O)C(C)O1 (stereo unspecified),,-8.58% [at 12.4 µM] (inactive)
C#CCN(Cc1cc2c(=O)n(C)c(CN3CCN(C)CC3)nc2cc1Cl)c1ccc(C(=O)NCc2cccnc2)cc1,inactive,
CC(=O)O[C@@](C)(C(=O)/C=C/C(C)(C)O)[C@H]1[C@H](O)C[C@@]2(C)[C@@H]3CC=C4[C@@H](C=C(O)C(=O)C4(C)C)[C@]3(C)C(=O)C[C@]12C,inactive,
Cc1ccc(S(=O)(=O)n2ccc(-c3c(-c4ccc(Cl)cc4)noc3C)n2)cc1,inactive,
CC1=CC(=O)CC(C)(C)C1/C=C/C(C)O[C@@H]1O[C@H](CO)[C@@H](O)[C@H](O)[C@H]1O[C@@H]1OC[C@](O)(CO)[C@H]1O (stereo partly specified),inactive,
CC(C(O)/C=C/C(C)(C)O)C1CCC2(C)C3C(=O)C=C4C(CCC(O)C4(C)C)C3(C)CCC12C (stereo unspecified),inactive,
CC1COC2(OC3CC4C5CC(O[C@@H]6O[C@H](C)[C@@H](O[C@@H]7O[C@@H](C)[C@H](O)[C@@H](O)[C@H]7O)[C@H](O)[C@H]6O)C6CC(O)CCC6(C)C5CCC4(C)C3C2C)C(O)C1 (stereo partly specified),inactive,
C[C@@H]1C(=O)O[C@H]2[C@H](O)C34[C@H]5C[C@@H](C(C)(C)C)C36[C@@H](OC(=O)[C@@H]6O)O[C@@]4(C(=O)O5)[C@@]12O (stereo partly specified),inactive,
FC(F)(F)c1cc(-c2ncn(/C=C\c3nnco3)n2)cc(C(F)(F)F)c1,inactive,
CS(=O)(=O)N(CC(=O)NCC1CC1)c1cc(C(F)(F)F)ccc1Cl,inactive,
CN(C)C/C=C/C(=O)Nc1cccc(C(=O)Nc2ccc(Nc3nccc(-c4cccnc4)n3)cc2)c1,inactive,
COC(=O)[C@@]1(c2ccc(C)cc2)C[C@H]1CN1CCC(O)(c2ccccc2)CC1,inactive,
CC(O)/C=C/C1(O)C2(C)COC1(C)CC(O)C2 (stereo unspecified),inactive,
C=C1CN(Cc2ccc(C(=O)Nc3ccccc3N)cc2)C(=O)c2ccccc21,inactive,
C/C=C1\[C@H](O[C@@H]2O[C@H](CO)[C@@H](O)[C@H](O)[C@H]2O)OC=C2C(=O)OCCc3ccc(O)c(c3)Oc3ccc(cc3)CCOC(=O)C[C@H]21,inactive,

SMILES,Potency,"activity change, negative = inhibition"
CC(=O)OC1C[C@@]2(C)[C@@H](CC[C@@H](C)[C@]23Cc2c(O)cc4c(c2O3)CNC4=O)C(C)(C)[C@@H]1O (stereo partly specified),inactive,
Cc1ccc(F)cc1C(=O)Nc1ccc(C(=O)N2Cc3cccn3Cc3ccccc32)c(Cl)c1,inactive,
COc1cc(OC)c(/C=C/S(=O)(=O)Cc2ccc(OC)c(NCC(=O)O)c2)c(OC)c1,inactive,
NC(=O)c1cnc(NCCc2ccc(O)c(Cl)c2)nc1NCc1ccccc1,inactive,
CC(=O)NC[C@H]1CN(c2ccc(N3CCN(C(=O)CO)CC3)c(F)c2)C(=O)O1,inactive,
O=C(O)[C@H](Cc1ccc(Nc2nccc3ccncc23)cc1)NC1=C(Br)C(=O)C12CCCCC2,inactive,
N=c1nc2n(cc1F)C1OC(CO)C(O)C1O2 (stereo unspecified),inactive,
C=C1CCC2C(C)(C(=O)O)CCCC2(C)C1CC/C(=C\CO)CO (stereo unspecified),inactive,
Cc1cccc(S(=O)(=O)N2CCC[C@@H]2CCN2CCC(C)CC2)c1,inactive,
COC1CC(O[C@H]2CC[C@@]3(C)C(CCC4C3[C@H](OC(C)=O)[C@@H](OC(=O)/C=C/c3ccccc3)[C@]3(C)C(C(C)=O)CC[C@]43O)C2)OC(C)C1OC1CC(OC)C(OC2CC(OC)C(OC3OC(C)C(OC4OC(CO)C(O)C(O)C4O)C(OC)C3O)C(C)O2)C(C)O1 (stereo partly specified),,3.75% [at 12.4 µM] (inactive)
CC(=O)N1CCN(Cc2ccc([C@H](C)Nc3nccc(N4C(=O)OC[C@@H]4C(C)C)n3)cc2)CC1,inactive,
N#Cc1c(Oc2ccc(F)c(NC(=O)Cc3cccc(C(F)(F)F)c3)c2)ccc2nc(NC(=O)C3CC3)sc12,inactive,
CC(NC(=O)CCc1nc2ccccc2c(=O)[nH]1)c1ccccc1 (stereo unspecified),inactive,
CC1(C(=O)O)CCCC2(C)C3=CCC4CC3(CCC12)CC4CO (stereo unspecified),inactive,
C/C=C1\[C@H](OC2OC(COC3OC(CO)C(O)C(O)C3O)C(O)C(O)C2O)OC=C(C(=O)OC)[C@H]1CC(=O)OCCc1ccc(O)cc1 (stereo partly specified),inactive,
